# From PubChem
# Shiga toxin inh – blocks Shiga toxin action in Vero cells; inhibition, % at 38.7 µM; 290,000 tested, 9.2% active; AID 2315; Vero cells, Shiga toxin protein synthesis inhibition reporter; in the data active means inhibition mostly above about 28%, no sharp cut-off; inactive means mostly below about 43%; further: 0% is about no effect
# Pf growth 96h – P. falciparum growth inhibition at 96 hours | P. falciparum luciferase reporter growth, 96 h | Potency, µM (highest dose often 28.7 µM), without a hit: top-dose activity change, negative = inhibition, most hits filed as inhibitors | 320,000 tested, 6.9% active | AID 504834; further: potency means the concentration at half of the fitted maximal effect; on the % scale 0 is the no-effect control and ±100 the full control effect
#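 Readout is luminescence from an integrated firefly luciferase in P. falciparum. Red cells, 2% hematocrit and 0.05% parasitemia final, were cultured with compound through two parasite generations (96 hours) at 37 C, 5% CO2.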
# Cycloheximide cs – affects cycloheximide protein synthesis inhibition readout, counter-screen; cell reporter, cycloheximide protein synthesis inhibition counterscreen; max response, %; AID 2314; 300,000 tested, 12% active; in the data active means max response mostly above about 13%, no sharp cut-off; inactive means mostly below about 14%; further: read at 38.3 µM for the half of the compounds with a filed dose; 0% is about no effect
# Pf growth 48h – P. falciparum growth inhibition at 48 hours (one generation). Potency, µM (highest dose often 28.7 µM), inactives show top-dose activity change, negative = inhibition, hits mostly inhibitors. P. falciparum luciferase growth in erythrocytes, 48 h. 310,000 tested, 5.9% active; further: potency means the concentration at half of the fitted maximal effect; on the % scale 0 is the no-effect control and ±100 the full control effect
#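 Parasite viability was followed by luminescence of a genomically integrated firefly luciferase. Cultures held 0.1% parasitemia at 2% hematocrit (final), incubated under 5% CO2 at 37 C.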
# LASV entry inh – blocks Lassa virus binding to or entry into cells; Lassa virus pseudotype entry inhibition, cell reporter; Potency, µM (highest dose often 37.9 µM), without a hit: at the highest dose activity change, negative = inhibition, usual class: inhibitors; 300,000 tested, 1.2% active; AID 540256; calls by dose curve; tested in HEK293 cells; further: potency means the concentration at half of the fitted maximal effect; on the % scale 0 is the no-effect control and ±100 the full control effect; nearly all actives have a fitted effect of over 50% in size
# MARV entry inh – Marburg virus entry inhibition. Marburg virus pseudotyped entry inhibition, cell reporter. Potency, µM (top dose mostly 37.8 µM), inactives show at the top dose activity change, negative = inhibition, most hits filed as inhibitors. 300,000 tested, 1.8% active; calls by dose curve; tested in HEK293 cells; further: potency means the concentration at half of the fitted maximal effect; on the % scale 0 is the no-effect control and ±100 the full control effect
# * = called active by the depositor; i = inactive; ? = inconclusive; . = no result shown; [ ] = remark or other dose. Rows were chosen to be rich in hits. Some 19% of all compounds tested hit in one or more screens of this group. Unless noted, the call rests on the fitted dose curve; in most records, active means well fitted inhibition curve with a large enough effect; inconclusive means small, poorly fitted or top-dose-only effect, or another doubt; inactive means no such curve, though single readings can be large or run the other way.
SMILES,Shiga toxin inh,Pf growth 96h,Cycloheximide cs,Pf growth 48h,LASV entry inh,MARV entry inh
Cc1ccc(-c2nc(C(=O)O)cs2)cc1,-3.6,11.4%,20.7,17.4%,-5.5%,22.1%[46.1 µM]
CSc1ccc(S(=O)(=O)N2CCC(C(=O)Nc3cccnc3)CC2)cc1,14.9,-11.9%,-5.4,-22.4%,?,?
COC(=O)CC=C[C@@H](C)[C@@H](C=NO[C@H](C)c1cn([C@H](CO)Cc2ccccc2)nn1)NS(=O)(=O)c1ccc(C)cc1,.,.,.,.,?,21.7%[14.2 µM]
O=C(CN(c1ccc2c(c1)OCCO2)S(=O)(=O)c1ccccc1)NCc1ccc(Cl)cc1,-9.3,11.7µM*,-6.3,-25.7%,-7.1%,?
CNC(=O)Nc1ccc(Cl)cc1,17.8,42.7%,20.7*,44.5%,21.3%,29.3%
O=C(NCCOc1ccccc1Cl)C(=O)NCCOc1ccccc1Cl,-4.0,2.94µM*,-4.0,-2.9%[5.75 µM],.,.
CCn1c(SCC(N)=O)nnc1-c1ccc2[nH]c(C)c(C)c2c1,-11.5,11.6%,-1.6,9.8%,4.0%,-0.8%
O=C(NCc1ccccn1)c1ccc(COc2ccc(Cl)cc2)o1,0.7,?,-2.4,0.2%,-0.5%,-8.6%
CN(C)C(/C=C/Nc1ccc([N+](=O)[O-])cc1)=C(C#N)C#N,-6.3,35.9%,-8.2,21.3%,5.1%,-19.0%[46.1 µM]
CCOC(=O)C1CCCN(c2nc3ccccc3nc2C(C#N)C(=O)OCCOC)C1 (configuration not stated),-6.3,8.28µM*,-0.8,6.57µM*,-20.5%,-23.4%
CSc1ncccc1C(=O)Nc1ccc2nc(C)sc2c1,49.5*,26.6%,19.4*,-6.4%,.,.
O=C(NC1CCCC1)C(c1c[nH]c2ccccc12)N(C(=O)Cn1nnc(-c2ccc(Cl)cc2)n1)c1ccccc1 (configuration not stated),-5.0,?,-2.7,?,?,-24.8%
CCCCOC(=O)c1ccc(N/C(=N\S(=O)(=O)c2ccccc2)c2ccccc2)cc1,20.9,?,-3.2,5.1%,?,?
C[C@@H](CN(C)C)CN1c2ccccc2CCc2ccccc21,.,?,.,?,.,13µM*
CC[C@@]1(c2ccccc2C)C(=O)N(C(=O)OC)N1C(=O)OC,-4.6,?,0.2,-18.1%,.,.
Cc1cc(O)c(CN2CCN(S(=O)(=O)c3cccs3)CC2)cc1C(C)C,.,4.15µM*,.,1.65µM*,.,.
COCc1cc(O)c(O)c(O)c1-c1c(COC)cc(O)c(O)c1O,-4.8,.,0.3,.,.,.
COc1ccc(CCC(=O)OCC(=O)Nc2ccc3[nH]c(=O)[nH]c3c2)cc1,.,4.9%,.,6.2%,7.0%,0.0%
Cc1[nH]c2ccccc2c1SCCNC(=O)c1ccc(F)cc1,.,.,.,.,0.5%[46.1 µM],?
CC(C)(Cc1ccc(O)cc1)NC(=O)CC(=O)N=Nc1c(O)[nH]c2cc(Br)ccc12,12.5,?,-2.3,?,-18.7%,3.5%
CCCCCOc1ccc(CN2CCOCC2)cc1Cl,102.2*,.,41.2*,224.7%,4.6%,?
Fc1ccc(-c2nnn(Cc3ccc(F)cc3Cl)n2)cc1,105.1*,-6.8%,23.8*,34.3%,16.7%,-1.1%
O=[N+]([O-])c1ccc(O)c(CNCc2ccccc2)c1,.,.,.,.,1.3%,?
Cc1ccc(-c2cc(C(=O)N(C)Cc3cnn(C)c3C)c3cc(Br)ccc3n2)cc1,-4.1,?,2.3,9.28µM*,?,8.91µM*
CN(C(=O)c1ccc2c(c1)SC1=NS(=O)(=O)CCN12)C(c1ccccc1)c1ccccc1,-15.4,11.7µM*,10.9,11.7µM*,?,20.3%
SMILES,Shiga toxin inh,Pf growth 96h,Cycloheximide cs,Pf growth 48h,LASV entry inh,MARV entry inh
O=C(N/N=C/c1c(O)n(Cc2ccccc2)c(=O)c2ccccc12)c1cccnc1,-6.4,14.7µM*,2.4,?,-3.6%,-27.9%[46.1 µM]
CC(C)c1nc(SCC(=O)Nc2ccc3c(c2)OCCO3)n[nH]1,54.8,18.9%,9.5,4.2%,5.3%[46.1 µM],?
Cc1csc(NC(=O)CCc2c(C)nc3cc(-c4ccc(Cl)cc4)nn3c2C)n1,12.6,14.7µM*,0.7,?,?,-35.0%
O=C(CSc1ccccc1)NCc1ccccc1,.,?,18.2*,83.3%,13.2%,9.9%
COc1ccc(Nc2ncnc3onc(C)c23)cc1Cl,.,.,.,.,9.4%[46.1 µM],.
COc1c(C)cc(C(=O)C2CCCN(C(=O)c3ccc4[nH]ccc4c3)C2)cc1C (configuration not stated),-1.5,?,4.5,-4.1%,4.47µM*,-9.2%[46.1 µM]
O=C(CCc1ccccc1)N/N=C\c1cc2c(cc1Br)OCO2,-9.9,?,-2.2,42.5%,?,-19.0%
CCOC(=O)c1cc(-c2ccccc2)nn1CCC#N,12.5,?,7.3,?,-1.1%[46.1 µM],10.9%[46.1 µM]
O=C(CN1C(=O)NC2(CCc3ccccc32)C1=O)Nc1cccc(F)c1 (configuration not stated),.,-10.5%,.,?,7.7%,37.9%[46.1 µM]
CCN(CC(=O)NCc1ccncc1)S(=O)(=O)c1ccccc1,-2.2,-8.7%,-4.5,3.6%,5.3%,-7.0%[46.1 µM]
CCS(=O)(=O)/N=C(\N)c1ccccc1,22.2,37.9%,30.1*,7.6%,-4.4%,-0.8%
CCOc1ccccc1NC(=O)COn1nnc2ccccc21,37.5,.,16.8*,31.2%,1.0%,?
Cc1ccc(S(=O)(=O)NCc2c(-c3ccccc3)c3cc(Cl)ccc3[nH]c2=O)cc1,-3.9,-0.1%,-2.6,3.7%,3.9%,0.3%
O=C1CC(c2ccccc2)=Nc2ccc(Br)cc2N1,28.3,42.6%,7.8,-21.7%,?,?
C[C@@H](C(=O)Nc1ccccc1N1CCOCC1)N1C(=O)C2CC=CCC2C1=O (some centres not stated),-7.4,?,15.0,.,1.9%,7.9%
O=C(c1ccc(NS(=O)(=O)c2cccc(F)c2)cc1)N1CCCCC1,1.5,27.8%,-1.0,0.0%,.,.
O=C(CSc1ncccn1)Nc1ccc2[nH]c(=O)[nH]c2c1,.,11.3%,.,10.5%,?,3.1%
COc1cc2[nH]c(=S)nc(NC3CCCCCC3)c2cc1OC,-1.4,8.1%,4.4,?,6.3%,?
Nn1c(SCC(=O)Nc2ccc3c(c2)OCCO3)nnc1-c1cccnc1,8.6,?,-2.2,3.6%,1.9%,28.4%
Cc1ccc(Nc2nc(-c3c(C)nc4ccccn34)cs2)cc1,-11.5,10.4µM*,-0.8,11.7µM*,?,-40.9%
N#CC1(NC(=O)COC(=O)c2nc(Cl)ccc2Cl)CCCCC1,.,8.0%,.,0.7%,-4.0%,9.1%
COc1ccccc1NC(=S)N(Cc1cccs1)C1CCCC1,-11.1,?,-2.5,-16.7%,-26.6%,?
N#C/C(=C\c1ccc(N2CCCCC2)o1)C(N)=O,20.0,-6.8%,16.9*,85.1%,15.3%[46.1 µM],4.4%[46.1 µM]
Cc1ccc(NC(=O)N(O)C2CCCCC2C#N)cc1 (configuration not stated),.,.,.,.,9.5%[46.1 µM],25.4%
